Laboratory results reported in PubChem BioAssay (Tox21).
Results filed as inconclusive are left out. Values without a mark were called inactive. The call rests on the fitted dose curve; in most records, active means well fitted inhibition curve with a large enough effect in the signal ratio in the repeat runs (not every such curve was filed as active); inconclusive means weak or mixed curves, or effect the other way; inactive means no such curve, though single readings can be large or run the other way; the % refers to the signal ratio.

Target: Vitamin D3 receptor (Homo sapiens) (UniProt P11473)
Sequence (P11473 whole entry, looked up): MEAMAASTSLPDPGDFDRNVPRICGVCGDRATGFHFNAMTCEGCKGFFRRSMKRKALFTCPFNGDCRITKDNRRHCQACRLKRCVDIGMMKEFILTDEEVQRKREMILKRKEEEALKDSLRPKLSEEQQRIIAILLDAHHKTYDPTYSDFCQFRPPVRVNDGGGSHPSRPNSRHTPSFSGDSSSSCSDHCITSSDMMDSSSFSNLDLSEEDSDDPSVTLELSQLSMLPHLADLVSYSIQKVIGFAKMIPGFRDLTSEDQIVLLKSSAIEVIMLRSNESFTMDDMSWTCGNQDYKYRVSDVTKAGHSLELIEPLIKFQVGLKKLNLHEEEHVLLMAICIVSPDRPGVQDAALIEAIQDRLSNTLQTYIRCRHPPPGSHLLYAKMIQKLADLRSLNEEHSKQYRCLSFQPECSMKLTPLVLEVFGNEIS
Assay: qHTS assay to identify small molecule antagonists of the vitamin D receptor (VDR) signaling pathway (AID 743223)
Settings: VDR-UAS-bla HEK293T, beta-lactamase FRET ratio, 16 h; series mostly up to 61 µM; activity change, negative = inhibition: at the top concentration
How it was run: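 VDR-bla cells were treated with compound plus 3 nM final 1alpha,25-dihydroxyvitamin D3 for 16 h at 37C. Beta-lactamase reporter read by B/G FRET substrate fluorescence after 2 h at room temperature. qHTS format.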
On the % scale 0 is the no-effect control and ±100 the full control effect.

Row | SMILES | activity change, negative = inhibition
1 | Cc1ncc(CSSCc2cnc(C)c(O)c2CO)c(CO)c1O | 16.8%
2 | CCCCCCC(CCCCCCCCCCC(=O)OCC(COC(C)=O)OC(C)=O)OC(C)=O (stereo unspecified) | 4.51%
3 | NC(=O)Nc1nc2ccccc2[nH]1 | -3.66%
4 | CC(O)CN(CCCN(C)C)CCCN(C)C (stereo unspecified) | -12.1%
5 | CC(C)(O)c1ccccc1 | 5.78%
6 | CCc1cc(S(=O)(=O)O)c2cc(C(C)C)cccc1-2 | -0.369%
7 | Cc1onc(-c2ccccc2)c1-c1ccc(S(N)(=O)=O)cc1 | 1.01%
8 | N#CCc1ccccc1[N+](=O)[O-] | 2.82%
9 | CCOC(=O)Cn1c(=O)sc2cccc(Cl)c21 | -3.16%
10 | CCCCCC[C@@H](CCC)C(=O)O | 3.89%
11 | Cc1cc(C)cc(OCC2CNC(=O)O2)c1 (stereo unspecified) | -2.22%
12 | NCCN1CCNC1=O | -1.61%
13 | O=C(O)/C=C/c1ccc(Cn2ccnc2)cc1 | 4.9%
14 | CSc1ccc(C=O)cc1 | -7.09%
15 | CCC(C)(C)C1CCC(OC)CC1 (stereo unspecified) | 2.69%
16 | C=CCSCC1Nc2cc(Cl)c(S(N)(=O)=O)cc2S(=O)(=O)N1 (stereo unspecified) | 9.9%
17 | Cc1c(F)cc2c(=O)c(C(=O)O)cn3c2c1CCC3C (stereo unspecified) | -13.8%
18 | CCCOCC(C)OCC(C)O (stereo unspecified) | -0.0616% [at 78.8 µM]
19 | CC(C)N1C(=O)c2ccccc2C1=O | -1.48%
20 | NS(=O)(=O)c1cc2c(cc1Cl)NC(CSCc1ccccc1)=NS2(=O)=O | 18.4%
21 | CC(=O)c1ccc(C)cc1 | 2.31%
22 | CC(CCO)CCCC(C)(C)O (stereo unspecified) | 5.73%
23 | CC1(C)OC(=O)Nc2ccc(Br)cc21 | 0.652%
24 | CCCCCCCCN(C)CCCCCCCC | 0% [at 78.8 µM]
25 | CC(C)COC(=O)c1ccccc1O | 5.09%
26 | CCCCC=O | 0.777%
